In PubChem BioAssay (NCI):
The panel holds about 83,000 compounds, 20% with a hit somewhere; the sample as a whole holds those more often.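 Cells were grown in 96-well plates and exposed to the test compound at a single concentration for 48 hours; results are reported as percent growth, with values below 10 considered active.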 The source made the active and inactive calls.

What was measured:
Assay in all cases: NCI-60 one-dose screen, 48 h (100 = growth as untreated, 0 = no growth, -100 = all killed)
Conditions in all cases: 10 µM unless noted
[1] = tested on: DU-145 prostate
[2] = tested on: K-562 leukemia
[3] = tested on: MALME-3M melanoma
[4] = tested on: MDA-MB-231 breast
[5] = tested on: RXF 393 renal
[6] = tested on: SF-268 CNS
[7] = tested on: SF-295 CNS
[8] = tested on: SF-539 CNS
[9] = tested on: UACC-257 melanoma
[10] = tested on: M14 melanoma
[11] = tested on: HCT-15 colon
[12] = tested on: HT29 colon
[13] = tested on: SNB-75 CNS
[14] = tested on: SNB-19 CNS
[15] = tested on: SK-MEL-5 melanoma
[16] = tested on: UACC-62 melanoma
[17] = tested on: LOX IMVI melanoma
[18] = tested on: SK-MEL-28 melanoma
[19] = tested on: U251 CNS
[20] = tested on: PC-3 prostate

Measured: growth

O=Cc1cc2ccccc2nc1Oc1ccc(C(F)(F)F)cc1
inactive: [1] 98.4% | [2] 59% | [3] 96% | [4] 75.7% | [5] 91.9% | [6] 83.4% | [7] 82.9% | [8] 97.8% | [9] 107% | [10] 99.8% | [11] 80.8% | [12] 94.1% | [13] 83.2% | [14] 90.7% | [15] 94.5% | [16] 72.5% | [17] 74.3% | [18] 107%

CCOC(=O)Nc1ccc(-c2ccc3c(c2)NC(=O)/C3=C\c2ccc[nH]2)cc1
inactive: [1] 110% | [2] 92.3% | [3] 110% | [4] 69.3% | [5] 112% | [6] 100% | [7] 101% | [8] 94% | [9] 113% | [11] 84.6% | [12] 105% | [13] 89% | [14] 99.3% | [19] 87.9% | [20] 101% | [15] 99.2% | [16] 101% | [17] 97.2% | [18] 111%

Cn1nc(CC#N)c2c(=N)n(N)cnc21
inactive: [1] 106% | [2] 103% | [3] 118% | [4] 96.7% | [5] 112% | [6] 101% | [7] 95% | [8] 108% | [9] 111% | [11] 111% | [12] 116% | [13] 87.4% | [14] 111% | [19] 99.4% | [20] 96.2% | [15] 111% | [16] 103% | [17] 103% | [18] 121%

OCc1cnccc1NCCCOc1ccccc1
inactive: [1] 104% | [3] 104% | [4] 88.6% | [5] 104% | [6] 101% | [7] 104% | [8] 102% | [9] 100% | [10] 109% | [11] 105% | [12] 102% | [13] 99.6% | [14] 94.9% | [19] 98.2% | [20] 96% | [15] 97.1% | [16] 90.5% | [17] 99.4%

COc1cc(-c2csc(NC(=O)c3cc(F)cc(C(F)(F)F)c3)n2)cc(OC)c1OC
inactive: [1] 14.6% | [3] 40.3% | [4] 56.5% | [5] 11.8% | [6] 42.4% | [7] 38.1% | [8] 26.8% | [9] 58.6% | [11] 34.3% | [13] 19.3% | [14] 40.2% | [19] 31.3% | [20] 36% | [15] 53.2% | [16] 43.6% | [17] 27% | [18] 50.3%
active: [2] 8.12% | [12] 6.41%

COc1cc2cc(Oc3cccc(NC(=O)Nc4cc(C(F)(F)F)cc(C(F)(F)F)c4)c3)c(C)nc2cc1OC
inactive: [1] 19.5% | [6] 15.3% | [14] 15.5%
active: [3] -3.13% | [4] -36.1% | [5] -24.5% | [7] -59.2% | [8] -40.9% | [9] -4.68% | [10] 9.04% | [11] 2.75% | [12] 4.89% | [13] 9.73% | [19] -26.5% | [20] 6.82% | [15] -58.5% | [16] -34.6% | [17] 1.98%

OCc1cnc2ccccc2c1NC1CCCCCC1
inactive: [1] 97.7% | [3] 102% | [4] 81.3% | [5] 103% | [6] 101% | [7] 86.4% | [8] 102% | [9] 94.5% | [10] 91.4% | [11] 98.4% | [12] 92.1% | [13] 91.4% | [14] 94.4% | [19] 92.6% | [20] 82.2% | [15] 59.7% | [16] 81.7% | [17] 89.2% | [18] 102%

CC/C(=C\c1ccc(OC)cc1)C(=O)c1ccc(OC)cc1
inactive: [1] 105% | [3] 114% | [4] 96.4% | [5] 126% | [6] 101% | [7] 76.5% | [8] 96.5% | [9] 101% | [10] 102% | [11] 92.7% | [12] 90.3% | [13] 77.3% | [14] 85.7% | [19] 91.7% | [20] 75.7% | [15] 101% | [16] 78.7% | [17] 95.1% | [18] 106%

Cc1cccc(C)c1N=c1oc2ccc(Cl)cc2nc1-c1ccccc1O
inactive: [1] 120% | [3] 105% | [4] 83.6% | [5] 90.9% | [6] 92.1% | [7] 106% | [8] 99.5% | [9] 90.8% | [10] 80.5% | [11] 89.4% | [12] 80.5% | [13] 87.3% | [14] 109% | [19] 94.4% | [20] 88.6% | [15] 91.3% | [16] 81.3% | [17] 87.9% | [18] 93.4%

CN1[C@@H]2CC[C@H]1/C(=C\c1ccccc1)C(=O)/C2=C/c1ccccc1
inactive: [1] 14.1% | [3] 72.8% | [4] 47.6% | [5] 43.4% | [6] 38.3% | [7] 32.8% | [8] 43.1% | [9] 42.8% | [10] 43.4% | [11] 27.9% | [12] 10.9% | [13] 26.4% | [14] 47.1% | [19] 16.6% | [20] 36.8% | [15] 43.9% | [16] 26.6% | [17] 19.7% | [18] 70.9%

N#C/C(=C\c1cccc(C#N)c1)c1ccccc1
inactive: [1] 101% | [3] 98.9% | [4] 102% | [5] 108% | [6] 99% | [7] 99.5% | [8] 99.4% | [9] 99.2% | [10] 104% | [11] 111% | [12] 96.6% | [13] 88.9% | [14] 109% | [19] 89.2% | [20] 99.7% | [15] 101% | [16] 108% | [17] 98.9% | [18] 115%

CC1(C)NCCC[C@]2(C)[C@H]3CC[C@@H]4[C@H]5[C@H](C(=O)/C=C/c6ccco6)CC[C@]5(CO)CC[C@@]4(C)[C@]3(C)CC[C@@H]12
inactive: [1] 97.4% | [3] 78.7% | [4] 96.2% | [5] 89.2% | [6] 95.7% | [7] 113% | [8] 87.8% | [9] 91.9% | [10] 91.3% | [11] 59.1% | [12] 106% | [13] 83% | [14] 94.2% | [19] 82% | [20] 62.4% | [15] 93.4% | [16] 87.8% | [17] 74.8% | [18] 104%

COc1ccc(/C=C/C(=O)Nc2cc(/C=C\c3cc(OC)c(OC)c(OC)c3)cc(OC)c2OC)cc1OC
active: [5] -5.89% | [7] 4.33% | [10] 5.78% | [15] -59.3%
inactive: [1] 53.2% | [3] 32.8% | [4] 52% | [6] 31.5% | [8] 28.6% | [9] 50.7% | [11] 25.9% | [12] 14.6% | [13] 34.7% | [14] 46.2% | [19] 41.3% | [20] 20.7% | [16] 16.3% | [17] 27.7% | [18] 40.1%

Cn1c(N2NC(=O)C(N=Nc3ccc(S(N)(=O)=O)cc3)C2=O)nc(-c2ccco2)c(C#N)c1=O (stereo unspecified)
inactive: [1] 95.7% | [3] 74.7% | [4] 93.8% | [6] 98.8% | [7] 123% | [8] 96.7% | [9] 88.7% | [10] 91.9% | [11] 61.7% | [12] 85.3% | [13] 64.5% | [14] 99.7% | [19] 96.9% | [20] 82.9% | [15] 98% | [16] 83.5% | [17] 76.8% | [18] 102%
active: [5] -3.8%

O=C1c2ccccc2C(=O)c2c([N+](=O)[O-])ccc(Cl)c21
inactive: [1] 101% | [3] 116% | [4] 103% | [5] 94.3% | [6] 87.4% | [7] 116% | [8] 99.1% | [9] 96.2% | [10] 108% | [11] 75.9% | [12] 39.4% | [13] 96.4% | [14] 99.1% | [19] 65.6% | [20] 82.4% | [15] 97.9% | [16] 96.5% | [17] 55.4% | [18] 106%

O=C1c2c(c3c4cccc(F)c4[nH]c3c3ccc4ccccc4c23)C(=O)N1O
active: [15] 9.72%
inactive: [1] 55.1% | [3] 76.8% | [4] 70.8% | [5] 46.9% | [6] 32.5% | [7] 47.9% | [8] 40.4% | [9] 67.5% | [10] 38.3% | [11] 15.5% | [12] 23.8% | [13] 68.7% | [14] 30.2% | [19] 26.8% | [20] 32.5% | [16] 26.9% | [17] 18.4% | [18] 58.5%
